“And” between values parts separate entries of the source, which are not always exact repeats. Equal entries are not always repeated. Results filed as inconclusive are left out. Entries that show only a call come without a potency. The source made the active and inactive calls. Calls follow the shape of the dose curve; as a rule, active = well fitted activation curve with a large enough effect in the repeat runs; inconclusive = weak or mixed curves; inactive = flat fitted curve, though single readings scatter.
Potency is read from the fitted curve at half-maximal effect.

The experiment can be described thus: A CellTox Green Cytotoxicity Assay to monitor cytotoxicity in HepG2 cells - 32 hour (AID 1224883). Also: nearly all actives have a fitted effect of over 50% in size. Particulars: CellTox Green fluorescence; series mostly up to 76.8 µM. The source says:
National Center for Advancing Translational Sciences [NCATS]
NIH Chemical Genomics Center [NCGC]
U.S. Environmental Protection Agency [EPA]
National Institutes of Environmental Health Sciences [NIEHS]
National Toxicology Program [NTP]
Cell-based models are critical for drug discovery. Determining the natural cytotoxic effects resulting from test compounds is an essential research activity. A CellTox Green Cytotoxicity Assay to monitor cytotoxicity in real time of continues cell culture during 40 hours of the compound treatment was used to screen Tox21 10K library compounds in HepG2 cells. CellTox Green Cytotoxicity Assay is a nonlytic, homogeneous, biofluorescent method to measure cytotoxicity in cell culture after experimental manipulation. The assay system uses a proprietary asymmetric cyanine dye that is excluded from viable cells but preferentially stains the dead cell's DNA. […] Viable cells produce no appreciable increases in fluorescence. Therefore, the fluorescence signal produced by the binding interaction with dead cell DNA is proportional to cytotoxicity.
The mixture of HepG2 cell suspension and reagents were dispensed at 600cells/6 ul/well in 1536-well tissue culture treated black solid bottom plates using a Multidrop dispenser. After the assay plates were incubated at a 37 C/5% CO2 incubator for 5 hours, 23 nL of compounds dissolved in DMSO, positive and negative controls was transferred to the assay plate by a pintool work station. The plates were incubated at 37 C for 40 hours. The fluorescence intensity were measured at 0h, 8h, 16h, 24h, 32h and 40h time points using ViewLux plate reader during compound treatment.
Regarding `CO[C@]12C[C@@H](COC(=O)c3cncc(Br)c3)CN(C)[C@@H]1Cc1cn(C)c3cccc2c13`, the Potency was 23.9 µM (active).

Regarding `CCOC(=O)Nc1ccc(NCc2ccc(F)cc2)nc1N`, the Potency result is “inactive”.

Regarding `Cc1ccc(=O)n(-c2ccccc2)c1`, the Potency result is “inactive”.

As to `N[C@H](C(=O)O)c1ccc(O)cc1`, the cytotoxicity increase is -6.23% [at 15.8 µM] (inactive). In the case of `CCCCCCOC(=O)CCCCC(=O)OCCCCCC`, the Potency entry was “inactive”. On to `CCc1cccc2c(CCO)c[nH]c12`, for which the Potency entry is “inactive”. On the same count and under the same terms, with `Cc1cnc(NS(=O)(=O)c2ccc(N)cc2)nc1` the entry was “inactive”. `C=CCCCCCCCCC=O`: the Potency entry is “inactive”. For the compound `C=COCC1CCC(CO)CC1` (stereo not given), the Potency entry was “inactive”. The same measure, in the same setting: with `CC(=O)Nc1ccc(S(N)(=O)=O)cc1` the entry was “inactive”; with `C1CN(CCOCCN2CCOCC2)CCO1`, “inactive”; with `C[N+](C)(C)CC(O)CC(=O)[O-]` (stereo not given), “inactive”.

Turning to `Cc1cc(O)cc2c1O[C@](C)(CCC[C@H](C)CCC[C@H](C)CCCC(C)C)CC2`, the Potency result was “inactive”. Same read-out and setting: with `CCCCC(CC)COC(=O)c1ccccc1O` (stereo not given) the entry was “inactive”; with `O=C1CC2CC1C1CCCC21` (stereo not given), “inactive”. `O=C1CCCCCCCCCCCN1`: the Potency result was “inactive”. The same measure, in the same setting: with `CCN(CC)CCOCCOC(=O)C1(c2ccccc2)CCCC1` the entry was “inactive”. Still for that read-out and setting: then `OCCOc1ccc(OCCO)cc1`, with “inactive”.

`CC(C)=CCCC(C)CC(=O)O` (stereo not given): the Potency result is “inactive”.

Take `CC(=O)OCC(=O)[C@@]1(O)CC[C@H]2[C@@H]3CCC4=CC(=O)CC[C@]4(C)[C@H]3C(=O)C[C@@]21C`: the Potency entry was “inactive”. Turning to `CCCN(CCC)CCc1cccc2c1CC(=O)N2`, the Potency result was “inactive”.

Consider `CN(C)CCCN1c2ccccc2CCc2ccc(Cl)cc21`, for which the Potency was 34.7 µM (active) and 23.9 µM (active). For the compound `C=C(C)CS(=O)(=O)O`, the Potency result was “inactive”.

Consider `COC(=O)c1cc(C(=O)OC)cc(S(=O)(=O)O)c1`, for which the Potency result was “inactive”.

As for `O=c1[nH]c(=O)n([C@H]2C[C@H](O)[C@@H](CO)O2)cc1I`, the Potency result was “inactive”. On the same count and under the same terms, then `C=C[Si](OC(=C)C)(OC(=C)C)OC(=C)C`, with “inactive”; and `NCCc1cnc[nH]1`, with “inactive”. Regarding `CC(C(=O)O)c1ccc(CC2CCCC2=O)cc1` (stereo not given), the Potency entry was “inactive”.

As for `CCCCCCCCCCCCCC=O`, the cytotoxicity increase is 1.86% [at 6.97 µM] (inactive). Turning to `CCc1nccnc1CC`, the cytotoxicity increase was 4.25% [at 15.8 µM] (inactive). On to `OC(CCN1CCCCC1)(c1ccccc1)C1CC2C=CC1C2` (stereo not given), for which the Potency result was “inactive”.

Consider `OCCCC1CCCCC1`, for which the Potency entry is “inactive”. On the same count and under the same terms, then `CN(C)CCCSc1ccccc1NC(=O)/C=C/c1ccccc1`, with 19 µM (active); and `O=C(O)c1ccccc1OP(=O)(O)O`, with “inactive”. Turning to `Nc1ccc(S(=O)(=O)Nc2ccnn2-c2ccccc2)cc1`, the cytotoxicity increase was 3.28% [at 15.8 µM] (inactive).

With `Cc1nc2c([nH]1)c(=O)n(C)c(=O)n2Cc1ccco1`, the Potency result is “inactive”. As for `Cc1ccc(C#N)cc1`, the Potency result is “inactive”.

Take `NS(=O)(=O)c1ccc(C(=O)O)cc1`: the Potency result was “inactive”.

As for `CC[N+](C)(C)c1cccc(O)c1`, the Potency entry was “inactive”. The same measure, in the same setting: with `NS(=O)(=O)c1ccccc1Cl` the entry was “inactive”.
